Test results published in PubChem BioAssay (Tox21).
Results filed as inconclusive are left out. Calls of active or inactive are those of the source. Calls follow the shape of the full dose curve.

Assay: p53 small molecule agonists, cell-based qHTS assay: qHTS cell viability counter screen (AID 1963581); also: nearly all actives have a fitted effect of over 45% in size
Conditions: p53RE-bla HCT-116 viability, ATP luminescence, 16 h; series mostly up to 66 µM; activity change, negative = cytotoxicity: at the top concentration
How it was run: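 ATP content measured by luminescence in HCT-116 p53RE-bla cells treated 16 h at 37 C, same wells as the reporter screen.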
% is scaled to controls: 0 for no effect and ±100 for the full control effect; potency is read from the fitted curve at half-maximal effect.

Structure (SMILES)	activity change, negative = cytotoxicity	Potency
CCOC(=O)C1=NN(c2ccccc2)C(=O)C1	-5.92% (inactive)	–
C=C(C)CS(=O)(=O)O	1.5% (inactive)	–
O=C(Cl)c1c(Cl)cccc1Cl	-0.34% (inactive)	–
Cc1ccc2c(c1)CCCN2	1.17% (inactive)	–
Cc1nc2ccc(CN(C)c3ccc(C(=O)N[C@@H](CCC(=O)O)C(=O)O)s3)cc2c(=O)[nH]1	-23.9% [at 30.3 µM] (inactive)	–
CCCCCCCCCCCCCOC(=O)CCSCCC(=O)OCCCCCCCCCCCCC	-3.06% [at 13.5 µM] (inactive)	–
O=C=NCC1CCCC(CN=C=O)C1 (stereo unspecified)	10.1% (inactive)	–
OC/C=C/c1ccccc1	9.18% (inactive)	–
CC(C)=CC=O	-6.61% (inactive)	–
CC(=O)c1ccc(C)cc1	-4.4% (inactive)	–
CCCCCCCCCCCCOC(C)=O	-2.13% (inactive)	–
CC1=C(C(=O)O)N2C(=O)[C@@H](NC(=O)[C@H](N)C3=CCC=CC3)[C@H]2SC1	-6.26% [at 30.3 µM] (inactive)	–
Oc1cc2ccccc2c2ccccc12	–	10.2 µM (active)
CC(C)(C)c1ccc(N)cc1	-5.46% (inactive)	–
O=C1CCC(=O)N1Cl	-5.99% (inactive)	–
COc1ccc(CCO)cc1	-5.81% (inactive)	–
CC(=O)OCC1=C(C(=O)O)N2C(=O)[C@@H](NC(=O)CSc3ccncc3)[C@H]2SC1	6.95% [at 30.3 µM] (inactive)	–
COC(=O)C(C)=O	-0.218% (inactive)	–
SC1CCCC1	-12.7% (inactive)	–
CC(O)CC(C)O (stereo unspecified)	5.45% (inactive)	–
CN1C(C)(C)CC(O)CC1(C)C	10.6% (inactive)	–
CC(C)CCC(=O)CCC(C)C	-8.84% (inactive)	–
CCCCCCCCCCCCCCC	4.78% (inactive)	–
Nc1ccc2cc(S(=O)(=O)O)cc(O)c2c1N=Nc1ccccc1C(F)(F)F	-13.1% (inactive)	–
CO/N=C1\CN(c2nc3c(cc2F)c(=O)c(C(=O)O)cn3C2CC2)CC1CN (stereo unspecified)	16.9% [at 30.3 µM] (inactive)	–
C=C(C)C(=O)OCCOP(=O)(O)OCCOC(=O)C(=C)C	25.1% (inactive)	–
